CSC inhib – cancer stem cell inhibition; actives 1.1% (n = 300,000); inhibition, % at 7.5 µM; AID 2717; cancer stem cell-like cells viability, luminescence; in the data active = inhibition above about 75%; inconclusive = no clear call, values can overlap the other calls; tested in HMLE shEcad cells
Calb FLC – affects C. albicans growth with fluconazole | growth inhibition, % (test concentration not listed) | actives 0.57% (n = 300,000) | C. albicans CaCi-2 (fluconazole-resistant clinical isolate) + fluconazole, Alamar Blue growth, 48 h | AID 1979;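 active = growth inhibition above about 58% in most replicates, limit read from the data, passing the limit was not always enough; inconclusive = exactly half the replicates above a set limit; inactive = most replicates below a set limit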;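 note: all wells also contain fluconazole at 8 µg/ml as a sub-toxic cotreatment; 0% = median of DMSO wells and 100% = median of geldanamycin control wells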
MPTP block – permeability transition pore inhibition; actives 1.4% (n = 360,000); isolated mouse mitochondria, Ca2+ swelling absorbance, 30 min; inhibition, % at 10 µM;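 active = inhibition of 50% or more, scaled per plate between neutral and stimulator controls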;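 note: 0% = DMSO wells given calcium and 100% = 1 mM EGTA wells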
Beta cell apopt – blocks beta cell apoptosis. INS-1E cytokine-induced death, ATP luminescence, 48 h; percent of positive-control rescue, neutral wells zero. protection from apoptosis, % (test concentration not listed). actives 0.8% (n = 300,000). AID 435005;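 active = Every replicate reaches about 75%, or at least half do and their mean reaches it too, limit read from the data; inconclusive = At least half of replicates reach the limit but their mean does not; inactive = Under half of replicates reach the limit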;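 note: 0% = cytokine-treated negative control wells and 100% = positive control rescue; higher means more ATP so stronger rescue from cytokine killing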
Mdm2 MdmX PPI – human Mdm2/MdmX binding inhibition | inhibition, % at 8 µM | SaOS-2 split-luciferase Mdm2/MdmX complementation, luminescence | O15151+Q00987 | actives 3% (n = 330,000);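 active = inhibition of at least 50% at 8 µM in the primary screen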
Target sequence (O15151 whole entry, looked up): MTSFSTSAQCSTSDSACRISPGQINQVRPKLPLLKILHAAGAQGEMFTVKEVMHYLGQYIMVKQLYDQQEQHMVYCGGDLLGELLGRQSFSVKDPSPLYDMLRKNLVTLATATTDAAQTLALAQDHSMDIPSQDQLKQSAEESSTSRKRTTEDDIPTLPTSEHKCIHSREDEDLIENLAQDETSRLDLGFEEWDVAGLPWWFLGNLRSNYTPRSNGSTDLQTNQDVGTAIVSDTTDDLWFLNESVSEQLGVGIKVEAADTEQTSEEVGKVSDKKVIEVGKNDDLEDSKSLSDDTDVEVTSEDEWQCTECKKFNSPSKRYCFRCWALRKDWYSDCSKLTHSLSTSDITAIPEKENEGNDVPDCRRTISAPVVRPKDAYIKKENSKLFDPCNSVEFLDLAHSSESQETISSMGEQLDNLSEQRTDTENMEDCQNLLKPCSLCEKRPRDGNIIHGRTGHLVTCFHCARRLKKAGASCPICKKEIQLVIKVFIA
Target sequence (Q00987 whole entry, looked up): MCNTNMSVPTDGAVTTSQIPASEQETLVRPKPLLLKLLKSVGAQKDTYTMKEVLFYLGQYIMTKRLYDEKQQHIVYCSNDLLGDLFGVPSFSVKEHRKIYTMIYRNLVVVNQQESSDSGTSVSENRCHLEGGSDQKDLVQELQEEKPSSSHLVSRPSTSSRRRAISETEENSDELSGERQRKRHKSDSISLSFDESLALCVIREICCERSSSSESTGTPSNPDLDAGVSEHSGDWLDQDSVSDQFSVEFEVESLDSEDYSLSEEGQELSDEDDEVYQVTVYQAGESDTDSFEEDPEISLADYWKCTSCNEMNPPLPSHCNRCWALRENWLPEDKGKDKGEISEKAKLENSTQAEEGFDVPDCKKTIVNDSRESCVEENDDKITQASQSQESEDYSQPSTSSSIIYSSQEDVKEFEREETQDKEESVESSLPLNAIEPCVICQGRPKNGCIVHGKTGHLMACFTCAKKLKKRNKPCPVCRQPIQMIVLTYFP
Starred values were filed as active, the others as inactive; ? = inconclusive; / = no result shown. This is a sample that favours compounds with a hit; in the whole collection about 4.8% have one here.

SMILES	CSC inhib	Calb FLC	MPTP block	Beta cell apopt	Mdm2 MdmX PPI
COc1ccc(Cl)cc1NC(=O)NC1CCCCC1	3.9	-5.0	0.9	-0.2	6.9
Nc1c(Cl)ncnc1N/N=C/c1ccc2ccccc2n1	101.6*	/	2.8	113.4*	/
COc1ccc([C@H]2CC(=O)C[C@@H](CCn3cc(-c4ccc(F)cc4)nn3)O2)cc1	/	/	1.6	/	/
O=C(NNc1ccc(O)cc1)c1ccc(Br)cc1	44.2	94.9*	-1.8	-5.6	-5.9
O=c1/c(=C\c2cccc(O)c2)sc2nc(-c3ccccc3)c(-c3ccccc3)n12	91.1*	-2.8	9.8	9.9	5.0
COC(=O)c1cc(=O)n(Cc2ccc(F)cc2)c(=Nc2ccccc2)s1	86.5*	-0.3	2.2	3.5	47.0
O=C(COc1ccccc1)NNC(=S)NC(=O)c1ccc(Cl)cc1Cl	-3.4	104.5*	/	-1.6	15.2
OC(CNCCC1C=Nc2ccccc21)Cn1c2ccc(Cl)cc2c2cc(Cl)ccc21 (stereo unspecified)	106.4*	99.3*	3.3	99.5*	/
Cc1ccc2oc(-c3ccc(NC(=O)c4cccnc4)cc3)nc2c1	/	?	-1.8	85.6*	-144.7
Brc1ccc(/C=N/Nc2ccccc2)cc1	78.9*	-11.3	6.4	3.8	-15.6
CCOC(=O)C1=C[C@@H](C(C)(C)C)N(S(=O)(=O)c2ccc(C)cc2)[C@H]1c1ccc(F)cc1	/	/	1.3	/	/
O=C1CC(N(CCc2ccccc2)C(=S)Nc2ccccc2)C(=O)N1c1ccccc1 (stereo unspecified)	78.6*	2.9	-24.3	3.8	30.0
CC(=O)c1ccc(NC(=O)c2cc(C)nc3ccccc23)cc1	3.3	-9.0	1.1	1.9	-21.1
OC(c1ccc2ccccc2c1)c1ncc(-c2cccc3ccccc23)[nH]1 (stereo unspecified)	/	/	3.7	/	/
Fc1ccc(N2CCN(Cc3c[nH]c4ccccc34)CC2)cc1	-2.8	-16.9	/	91.1*	9.1
CN(CC(=O)Nc1ccc2c(c1)OCO2)CC(=O)Nc1ccc(F)c(F)c1F	-15.1	/	0.0	3.1	-12.2
Cc1ccc(C)c(Sc2ccc(NC(=O)CCN3C(=O)NC4(CCCC4)C3=O)cc2)c1	/	/	0.3	11.4	34.8
Cc1cc(C)cc(NS(=O)(=O)c2ccc3c(c2)c(=O)n(C)c(=O)n3C)c1	101.5*	-3.4	1.2	7.8	38.9
Cc1ccc(S(=O)(=O)N2[C@@H](Cc3ccccc3)CO[C@H]2CC(=O)c2cccc3ccccc23)cc1	/	/	-0.3	/	/
CC(C)c1ccc(NC(=O)CN2C(=O)c3ccccc3S2(=O)=O)cc1	8.7	4.9	0.3	0.9	36.9
CCOC(=O)c1c(NC(=O)C[n+]2ccccc2)sc2c1CCCC2	-4.6	-32.5	-0.3	-2.3	13.6
O=c1c(/C=N/OCc2ccc(Cl)cc2Cl)c[nH]n1-c1cccc(Cl)n1	93.5*	-2.3	48.1	-1.9	13.1
CC[C@@]1(C(=O)OC)N[C@H](CN(C)C(C)=O)[C@@H]2C(=O)N(Cc3ccccc3)C(=O)[C@@H]21	/	/	-0.9	/	1.2
Cc1ccc(C(=O)N/N=C\c2ccc(-c3ccc(Cl)c(Cl)c3)o2)cn1	75.9*	-5.5	4.9	8.2	23.7
C=C(C)C(=O)OCC(O)COc1ccc(C(C)(C)c2ccc(OCC(O)COC(=O)C(=C)C)cc2)cc1 (stereo unspecified)	23.9	/	-3.0	104.4*	33.8
SMILES	CSC inhib	Calb FLC	MPTP block	Beta cell apopt	Mdm2 MdmX PPI
O=C(O)c1ccc(NC2=C(n3nnc4ccccc43)C(=O)c3ccccc3C2=O)cc1	6.4	14.3	1.1	-4.6	18.1
CC(C)(CN1CCN(Cc2ccccc2)CC1)NS(=O)(=O)c1ccccc1	75.8*	-23.5	-1.4	3.6	-7.2
COc1ccc(-c2cc3c(=O)n(CC(=O)NCc4cccnc4)ncn3n2)cc1	-4.1	-0.2	-1.3	-6.4	-0.4
Cc1ccccc1N1CCN(Cc2c[nH]c3ccccc23)CC1	30.4	-18.2	2.5	111.2*	9.4
O=C(NC1CCCC1)C(c1ccccn1)N(C(=O)c1csnn1)c1ccccc1Br (stereo unspecified)	-11.9	-6.0	-0.7	-1.3	-11.0
CC(=O)N(C)c1ccc(NC(=O)C(Sc2ccccc2)c2ccccc2)cc1 (stereo unspecified)	8.6	-3.8	-0.8	/	8.0
COc1ccc(NC(=O)c2cc(-c3ccccc3OC)on2)cc1	79.7*	-16.5	0.3	9.3	/
O=C(Nc1nc2ccccc2[nH]1)c1ccc(OC(F)F)cc1	8.0	1.8	-1.8	22.3	-34.9
CCN(CC)Cc1cc(Oc2ccc(O)c(CN(CC)CC)c2)ccc1O	/	/	0.2	/	/
O=C(NCCN1CCC(n2c(=O)[nH]c3ccccc32)CC1)c1ccc(C(F)(F)F)cc1C(F)(F)F	/	/	6.9	/	/
FC(F)(F)c1cc(-c2ccc(Cl)cc2)nc(NCc2cccnc2)n1	77.0*	0.8	0.2	5.9	15.7
CC1=NN(c2nc3ccccc3[nH]2)C(=O)/C1=C/N(C)C	91.5*	-15.3	0.8	113.5*	28.9
O=C(Nc1ccc(O)c(-c2nc3ccccc3o2)c1)C1(c2ccc(Br)cc2)CCCC1	84.3*	-4.6	12.2	4.2	20.0
Cc1ccc(C2=Nc3ccccc3SC(c3cccc([N+](=O)[O-])c3)C2)cc1 (stereo unspecified)	24.6	-7.7	1.0	-1.7	-9.0
COc1ccc(CC(=O)Nc2ccc(S(=O)(=O)N3CCCC3)cc2)c(OC)c1	/	/	-2.6	-4.6	38.0
CC(C)C[C@H](NC(=O)c1nc[nH]c1C(=O)NCC(=O)OCc1ccccc1)C(=O)OCc1ccccc1	-1.8	3.0	1.1	-6.5	0.9
COc1ccc(-c2sc3cc4c(cc3c2C#CC2(O)CCCCC2)OCO4)cc1	112.0*	/	1.9	-9.4	5.6
CCCCOc1cccc(C(=O)NNC(=S)NC2CCCCC2)c1	/	104.7*	6.2	6.9	7.8
Cc1ccccc1Cn1c(O)c(N=NC(=S)Nc2ccccc2F)c2ccccc21	2.0	-12.0	1.7	37.2	40.3
CN(C)Cc1c(C(=O)N/N=C/c2ccccc2OCc2c(F)cccc2Cl)nnn1-c1nonc1N	/	7.0	0.2	8.4	34.5
CCOC(=O)C1CCCN(C(=O)c2cc(CN3C(=O)c4ccccc4C3=O)ccc2OC)C1 (stereo unspecified)	-11.4	0.9	0.0	1.9	-0.5
CC(C)(C)c1ccc(NC(=O)N2CCCN(c3c(Cl)cncc3Cl)CC2)cc1	77.3*	23.4	-0.5	2.8	37.4
C[N+]1=C(/C=C/Nc2ccccc2Cl)C(C)(C)c2ccccc21	0.4	-5.0	6.2	98.9*	-13.3
Cc1cc(Oc2ccccc2)nc(NCc2ccccc2)n1	26.7	-1.9	3.4	-9.8	45.0
CC(C)C[C@@H]1CN(CCCC[C@H]2CNC(=O)C(=O)N2CCC2CCCCC2)C(=O)C(=O)N1CCc1ccc(O)cc1	/	/	-3.0	/	/
SMILES	CSC inhib	Calb FLC	MPTP block	Beta cell apopt	Mdm2 MdmX PPI
CC1(C)CC[C@]2(CO)[C@@H](O)C[C@]3(C)C(=CCC4[C@@]5(C)CC[C@H](O)C(C)(C)C5CC[C@]43C)[C@@H]2C1 (stereo partly specified)	101.7*	-1.1	/	10.8	-30.5
Cc1ccc(N=C2SC(C(=O)Nc3ccc(OC(F)(F)F)cc3)C(N)=C2C(=O)Nc2c(C)cc(C)cc2C)cc1 (stereo unspecified)	106.5*	/	39.8	98.9*	/
COc1ccc(CC(=O)NCc2ccccc2)cc1	62.2	-0.1	0.4	-1.7	47.1
Oc1ccc(/C=N/n2c(COc3ccccc3)n[nH]c2=S)cc1O	16.0	77.3*	1.6	0.8	-0.7
CN(C)c1cccc(CNC(=O)c2ccc3sc([C@@H]4O[C@H](CO)[C@H](O)[C@H](O)[C@H]4O)nc3c2)c1	/	/	0.5	/	/
O=C(Nc1cccc(-c2cn3c(n2)SCC3)c1)c1ccc(Br)o1	24.8	121.2*	1.5	4.7	1.5
